Hits are enriched below; roughly 7.5% of the tested compounds scored in any of these assays.
FLuc modulator = qHTS profiling assay for firefly luciferase inhibitor/activator using purifed enzyme and Km concentrations of substrates (counterscreen for miR-21 project); Potency, µM (doses to about 57.5 µM), for inactives: top-dose activity change, negative = inhibition, usual class: inhibitors; Luciferin 4-monooxygenase (Photinus pyralis), P08659; AID 588342, 2011; 6.9% of 360,000 active; purified FLuc, Km substrates, luminescence inhibition;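 also: plate controls were vehicle for no effect and reference inhibitor for full effect; nearly all actives have a fitted effect of over 55% in size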
Target sequence (P08659 whole entry, looked up): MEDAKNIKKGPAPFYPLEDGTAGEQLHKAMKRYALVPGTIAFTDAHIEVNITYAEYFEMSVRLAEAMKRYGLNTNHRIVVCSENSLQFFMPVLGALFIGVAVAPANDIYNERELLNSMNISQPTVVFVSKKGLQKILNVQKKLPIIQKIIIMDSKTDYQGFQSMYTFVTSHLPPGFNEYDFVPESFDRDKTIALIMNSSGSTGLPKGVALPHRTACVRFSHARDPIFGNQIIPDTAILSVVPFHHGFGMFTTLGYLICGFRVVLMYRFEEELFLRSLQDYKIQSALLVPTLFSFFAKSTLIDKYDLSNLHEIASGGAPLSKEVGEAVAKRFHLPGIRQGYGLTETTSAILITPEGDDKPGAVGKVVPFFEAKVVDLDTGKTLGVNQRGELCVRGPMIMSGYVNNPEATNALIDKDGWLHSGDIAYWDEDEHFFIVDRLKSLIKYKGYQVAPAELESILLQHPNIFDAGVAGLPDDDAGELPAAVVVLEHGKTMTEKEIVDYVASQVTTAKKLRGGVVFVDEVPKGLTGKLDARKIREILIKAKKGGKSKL
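Purified P. pyralis luciferase, 10 nM final, with Km-level 10 uM D-luciferin and 10 uM ATP in 50 mM Tris acetate pH 7.5, 10 mM Mg acetate, 0.01% Tween-20, 0.05% BSA; 6-point qHTS titration about 60 µM downward; luminescence read.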
ELG1 genotoxic = qHTS screen for small molecules that induce genotoxicity in human embryonic kidney (HEK293T) cells expressing luciferase-tagged ELG1. AID 504466, 2011. 1.3% of 330,000 active. Potency, µM (titrated, usually from 46 µM), for the others: at the top dose activity change, positive = activation, usual class: activators. HEK293T ELG1-luciferase reporter, luminescence, 16 h; also: % of control where 0% means no effect; nearly all actives have a fitted effect of over 60% in size
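Reporter readout depends on ELG1 protein level, which increases with genetic stress. After 16 hr compound exposure at 37 °C, luciferase activity was quantified using ONE-Glo.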
NPC1 promoter act = qHTS Assay for NPC1 Promoter Activators. Huh7 NPC1 promoter luciferase reporter, 24 h. Potency, µM (titrated, usually from 9.22 µM), for the others: top-dose activation, hits mostly activators. 2.4% of 320,000 active; also: % of control where 0% means no effect; nearly all actives have a fitted effect of over 60% in size
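Readout is luciferase luminescence, reflecting NPC1 promoter activation in stably transfected Huh7 cells after 24 h compound exposure at 37 °C in reduced-serum medium with 10% FBS.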
SMN2 splice up = qHTS Assay for Enhancers of SMN2 Splice Variant Expression; HEK293 SMN2-luciferase splicing reporter, luminescence, 30-36 h; Potency, µM (highest dose often 46.1 µM), inactives show at the top dose activity change, positive = activation, most hits filed as activators; 2.8% of 210,000 active; also: % of control where 0% means no effect; nearly all actives have a fitted effect of over 55% in size
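HEK293 cells carry an SMN2 […]–luciferase reporter in which exon 7 inclusion puts luciferase in frame. Cells were plated 10-12 h before compound addition, then incubated 30-36 h at 37C. ONE-Glo luminescence was read; sodium butyrate at 4.5 mM final served as control.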
Rab9 prom act = qHTS Assay for Rab9 Promoter Activators | Potency, µM (top dose mostly 9.22 µM), inactives show top-dose activation, negative = inhibition, most hits filed as activators | 2.8% of 320,000 active | AID 485297, 2010 | Huh7 Rab9 promoter-luciferase reporter, luminescence, 24 h; also: % of control where 0% means no effect; nearly all actives have a fitted effect of over 60% in size
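Measured in stably transfected Huh7 cells bearing a Rab9 promoter–luciferase construct: 24 h compound treatment at 37 °C, followed by luminescence detection.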
KinaseGlo FLuc = Counterscreen for Luciferase (Kinase-Glo TM) Inhibition; Luciferin 4-monooxygenase (Photuris pensylvanica), Q27757; Potency, µM (doses to about 38.3 µM), for the others: top-dose activity change, negative = inhibition, usual class: inhibitors; Kinase-Glo luciferase, ATP luminescence, 8 min; 0.28% of 200,000 active; AID 1379, 2008; also: % is scaled to controls: 0 for no effect and ±100 for the full control effect; nearly all actives have a fitted effect of over 60% in size
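Kinase-Glo luciferase light output from ATP and luciferin was measured with 10 uM ATP, within the enzyme's linear range. Buffer: 50 mM imidazole pH 7.2, 50 mM KCl, 7 mM MgCl2, 0.01% Tween 20, 0.05% BSA; luminescence read after 8 min at ambient temperature.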
Active calls of the source: *. Calls follow the shape of the dose curve; as a rule, active = well fitted curve in the direction sought with a large enough effect; inconclusive = small, poorly fitted or top-dose-only effect, or another doubt; inactive = no such curve, though single readings can be large; an effect the other way counts as inactive or inconclusive. Potency is read from the fitted curve at half-maximal effect.

`CCc1ccc(NC(=O)c2cc(-c3ccc(OC)cc3)on2)cc1` gave FLuc modulator 0.3%, ELG1 genotoxic 0.0%, NPC1 promoter act 1.0%, SMN2 splice up -7.5%, Rab9 prom act 27.9% and KinaseGlo FLuc 2.7%.
`COc1ccc(-c2nc(C#N)c(NCCc3ccccc3)o2)cc1OC` gave FLuc modulator 6.75µM*, ELG1 genotoxic 8.2µM*, NPC1 promoter act inconclusive, SMN2 splice up 15.8µM*, Rab9 prom act inconclusive and KinaseGlo FLuc -8.3%.
Screening CCOc1ccc(-n2c(C)c(C(C)=O)c3cc(OCC(N)=O)ccc32)cc1 returned FLuc modulator -0.5%, ELG1 genotoxic -0.8%, NPC1 promoter act -3.0%, Rab9 prom act -4.7% and KinaseGlo FLuc 1.4%.
`O=C(NNC(=O)C1CCCC1)c1cc([N+](=O)[O-])cc([N+](=O)[O-])c1` gave FLuc modulator -2.0%, ELG1 genotoxic 1.2%, NPC1 promoter act -2.8% and Rab9 prom act -3.1%.
CN(C)CCN(C)Cc1ccccc1Sc1cccc2ccccc12 was read as FLuc modulator 7.0%, ELG1 genotoxic -3.2%, NPC1 promoter act -5.5%, SMN2 splice up -24.2%, Rab9 prom act -4.7% and KinaseGlo FLuc -0.8%.
C=CCNC(=S)NNC(=O)COc1ccc2cc(Br)ccc2c1 was read as FLuc modulator -1.6%, ELG1 genotoxic inconclusive, NPC1 promoter act inconclusive, SMN2 splice up 11.2µM*, Rab9 prom act 3.16µM* and KinaseGlo FLuc 1.3%.
Screening CCOc1ncccc1C(=O)Nc1cc(S(=O)(=O)N2CCCCC2)ccc1Cl returned FLuc modulator 2.0%, ELG1 genotoxic 3.2%, NPC1 promoter act -1.9% and Rab9 prom act -1.7%.
CC(C)(C)OC(=O)N/N=C\c1ccc[nH]1 was read as FLuc modulator 19µM*, ELG1 genotoxic 7.3%, NPC1 promoter act -5.3%, SMN2 splice up 27.4%, Rab9 prom act inconclusive and KinaseGlo FLuc -1.1%.
CC(=O)Nc1ccc2nc(C3CC3)n(Cc3ccc(Cl)cc3)c(=O)c2c1 was read as FLuc modulator 21.3µM*, ELG1 genotoxic inconclusive, NPC1 promoter act 3.55µM*, SMN2 splice up 10µM*, Rab9 prom act 3.55µM* and KinaseGlo FLuc -4.5%.
Screening COc1cc(NC(=O)CCN2CCN(c3ccccc3)CC2)cc(OC)c1 returned FLuc modulator -2.9% and SMN2 splice up -5.5%.
For COC(=O)c1ccccc1NS(=O)(=O)c1c(C)noc1C the results were FLuc modulator 1.2%, ELG1 genotoxic -0.7%, NPC1 promoter act 2.0% and Rab9 prom act 4.2%.
`Cc1ccc(-c2nn(-c3ccccc3)cc2C(=O)Nc2ccc(C(=O)O)cc2)cc1` gave FLuc modulator 1.07µM*, ELG1 genotoxic 13.3%, NPC1 promoter act 27.3%, SMN2 splice up 17.8µM*, Rab9 prom act inconclusive and KinaseGlo FLuc -3.8%.
Screening Cc1ccc(C2CCN(C(=O)Nc3ccc(F)cc3)C2)cc1 (stereo not given) returned FLuc modulator 23.9µM*, ELG1 genotoxic inconclusive, NPC1 promoter act inconclusive and Rab9 prom act inconclusive.
Screening O=C1C[C@H]2[C@H](CO)[C@@H](OC(=O)c3ccc(-c4ccccc4)cc3)C[C@H]2O1 returned FLuc modulator 5.36µM*, ELG1 genotoxic 16.2%, NPC1 promoter act inconclusive and Rab9 prom act inconclusive.
Screening Cc1cccc(-c2noc(-c3ccno3)n2)c1 returned FLuc modulator 21.3µM*, ELG1 genotoxic inconclusive, NPC1 promoter act 28.5% and Rab9 prom act inconclusive.
Screening O=c1cc(C(F)(F)F)[nH]c2ccc(OC(F)(F)F)cc12 returned FLuc modulator 21.3µM*, ELG1 genotoxic -6.8%, NPC1 promoter act -4.0% and Rab9 prom act -0.8%.
Cc1ccc(C(=O)Nc2nnc(C)s2)cc1 was read as FLuc modulator 12µM*, ELG1 genotoxic -2.4%, NPC1 promoter act 3.55µM*, SMN2 splice up 14.1µM*, Rab9 prom act 3.16µM* and KinaseGlo FLuc -6.2%.
CCOC(=O)c1c(C)oc2c1c(C=NCC1CCCO1)c(O)c1ccccc12 (stereo not given) was read as FLuc modulator 9.53µM*, ELG1 genotoxic -10.7%, NPC1 promoter act -0.5%, SMN2 splice up 24.9%, Rab9 prom act -3.1% and KinaseGlo FLuc -5.5%.
Screening CCC(=O)NC1=C(NC(C)c2ccccc2)C(=O)c2ccccc2C1=O (stereo not given) returned FLuc modulator -3.3%, ELG1 genotoxic -2.9%, NPC1 promoter act 3.3%, SMN2 splice up -11.8%, Rab9 prom act -1.1% and KinaseGlo FLuc -1.0%.
Screening COc1cc(C(=O)OCC(=O)NC2CCCCCC2)ccc1OCC(C)C returned FLuc modulator -1.8%, ELG1 genotoxic -2.2%, NPC1 promoter act -8.6% and Rab9 prom act 1.3%.
Screening CN1CCN(S(=O)(=O)c2ccc(NC(=O)c3ccc(F)cc3Cl)cc2)CC1 returned FLuc modulator -1.1%, ELG1 genotoxic 2.3%, NPC1 promoter act 0.0% and Rab9 prom act 3.4%.
Screening CCN(CC)C(=O)CSc1nc2cc3c(cc2c(=O)n1CCCCCC(=O)NCc1ccc(OC)cc1)OCO3 returned FLuc modulator 1.9%, ELG1 genotoxic -18.0%, NPC1 promoter act -1.2%, SMN2 splice up -30.5%, Rab9 prom act 1.1% and KinaseGlo FLuc 0.0%.
`CCCCCC(=O)c1c(C)[nH]c(C(=O)OCC)c1C` gave FLuc modulator inconclusive, ELG1 genotoxic -0.3%, NPC1 promoter act 5.5%, SMN2 splice up -1.3%, Rab9 prom act 6.1% and KinaseGlo FLuc -2.9%.
Screening CCOC(=O)C1=NN(C(=O)c2ccc(OC)cc2)C(O)(c2ccc(Cl)cc2)C1 (stereo not given) returned FLuc modulator -14.0%, ELG1 genotoxic -5.8%, NPC1 promoter act -1.3%, SMN2 splice up 12.0%, Rab9 prom act -7.5% and KinaseGlo FLuc -2.2%.
`COc1ccccc1/C=C/CN1CCSCC1` gave FLuc modulator 3.3%, ELG1 genotoxic 1.1%, NPC1 promoter act 0.0% and Rab9 prom act 2.5%.
CC(=O)Nc1ccc(S(=O)(=O)NCC(=O)OCC(=O)N2CC(C)OC(C)C2)cc1 (stereo not given) was read as ELG1 genotoxic 4.5%.
`CNC(=O)c1ccc(Nc2nc(-c3ccccc3)nc3ccccc23)cc1` gave FLuc modulator inconclusive, ELG1 genotoxic -15.7%, NPC1 promoter act 15.7% and Rab9 prom act 16.1%.
CCCC1CC(C)(c2csc(Nc3ccc(OCC)cc3)n2)OC1=O (stereo not given) was read as FLuc modulator 19µM*, ELG1 genotoxic 7.8%, NPC1 promoter act 0.1%, SMN2 splice up -92.0%, Rab9 prom act -1.6% and KinaseGlo FLuc 2.4%.
CCc1nn2c(=O)cc(COC(=O)c3ccccc3)nc2s1 was read as FLuc modulator 16.9µM*.

Screens deposited in PubChem BioAssay by National Center for Advancing Translational Sciences (NCATS).
